VACV mCherry inh – inhibitors of vaccinia virus infection (mCherry reporter signal) | Vaccinia virus mCherry reporter infection, fluorescence | Potency, µM (series often up to 36.5 µM), hits mostly inhibitors | 0.63% of 310,000 active | AID 720579; calls by dose curve; tested in A549 cells; also: nearly all actives have a fitted effect of over 35% in size
Sm TGR inh – blocks Schistosoma mansoni thioredoxin glutathione reductase | Potency, µM (series often up to 114 µM), hits mostly inhibitors | 3% of 360,000 active | Q962Y6 | purified TGR, DTNB reduction, TNB absorbance 405 nm | AID 485364; active = well fitted inhibition curve with a large enough effect; inconclusive = small, poorly fitted or top-dose-only effect; inactive = no such curve, though single readings can be large or run the other way; also: nearly all actives have a fitted effect of over 60% in size
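TGR 20 nM + NADPH 100 uM (dispensed conc.), cpd preinc 15 min RT; start with NADPH (500 uM addition) then DTNB (15 mM addition). Kinetic TNB absorbance, 405 nm filter. Four-parameter Hill fit across titration.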
VACV Venus inh – vaccinia inhibition (Venus reporter); 0.46% of 330,000 active; Potency, µM (highest dose often 36.5 µM), hits mostly inhibitors; Vaccinia virus Venus reporter expression, fluorescence; calls by dose curve; tested in A549 cells; also: nearly all actives have a fitted effect of over 30% in size
FMDV antiviral – antivirals against foot and mouth disease virus. FMDV antiviral cell-based qHTS. Potency, µM (titrated, usually from 57.9 µM), hits mostly inhibitors. 1.2% of 410,000 active. AID 1159524; calls by dose curve; tested in HEK293T cells; also: read-out not given here; nearly all actives have a fitted effect of over 45% in size
Marburg entry inh – Marburg virus entry inhibition. Marburg virus pseudotyped entry inhibition, cell reporter. Potency, µM (series often up to 37.8 µM), usual class: inhibitors. 1.8% of 300,000 active; calls by dose curve; tested in HEK293 cells
Lassa entry inh – blocks Lassa virus binding to or entry into cells | 1.2% of 300,000 active | Potency, µM (doses to about 37.9 µM), most hits filed as inhibitors | Lassa virus pseudotype entry inhibition, cell reporter; calls by dose curve; tested in HEK293 cells; also: nearly all actives have a fitted effect of over 50% in size
Each line names hits and unclear results; the compound was inactive in the other large screens; ! = a repeat was not active. Shown are actives, neighbours in structure and some others; about 5.4% of the full set was active somewhere.

CC(=O)N1c2ccc(S(=O)(=O)NCC3CCC(C(=O)Nc4cccc(C)c4)CC3)cc2CC1C (centres undefined)	none (no result: Marburg entry inh)
C/C=C\C(=O)Nc1cccc(C2=NOC3(C2)C[C@@H](C(N)=O)N(C(=O)c2ccccc2)C3)c1 (some centres undefined)	none (no result: Marburg entry inh, Lassa entry inh)
CCCCCCN(CCCCCC)C(=O)Cc1c(-c2ccc(F)cc2)[nH]c2ccccc12	Marburg entry inh 9.2µM, Lassa entry inh 9.2µM
COc1ccccc1NC(=O)c1sc2cccc(Cl)c2c1Cl	Lassa entry inh inconclusive (no result: Marburg entry inh)
COc1cccc(C(C[N+](=O)[O-])c2c(C)[nH]n(-c3ccccc3)c2=O)c1 (centres undefined)	Sm TGR inh 35µM
O=C(CCCSc1ccccc1)Nc1ccc(Cl)c(S(=O)(=O)N2CCOCC2)c1	VACV mCherry inh inconclusive, FMDV antiviral 25.1µM, Marburg entry inh inconclusive, Lassa entry inh inconclusive
C=C1C[C@H](OC(=O)C(C)(O)CCl)C2C(=C)C(=O)O[C@@H]2C2C1C[C@H](O)[C@]2(O)CCl (some centres undefined)	none (no result: VACV mCherry inh, Sm TGR inh, VACV Venus inh, Marburg entry inh, Lassa entry inh)
COC(=O)[C@](O)(c1c[nH]c2ccccc12)C(F)(F)F	none (no result: VACV mCherry inh, Sm TGR inh, VACV Venus inh, FMDV antiviral, Lassa entry inh)
Cc1cccc(CSc2cn(CC(=O)N3CCCCC3)c3ccccc23)c1	Lassa entry inh inconclusive (no result: Marburg entry inh)
Cc1ccc(/C=N/NC(=O)Cc2cccn2C)cc1	Sm TGR inh inconclusive
O=C(/C=C/c1cccc([N+](=O)[O-])c1)NC(=S)Nc1cccc(NC(=O)c2ccccc2Cl)c1	FMDV antiviral inconclusive, Marburg entry inh inconclusive, Lassa entry inh inconclusive
CCN(c1cccc(C)c1)S(=O)(=O)c1ccc2c(c1)CCN2C(C)=O	VACV Venus inh inconclusive, FMDV antiviral inconclusive, Marburg entry inh inconclusive, Lassa entry inh inconclusive
CCN1C(=O)c2ccccc2S(=O)c2ccc(C(=O)N3CCN(c4ccc(F)cc4)CC3)cc21 (centres undefined)	none
CN(c1ccccc1)S(=O)(=O)c1cccc(NC(=O)CSc2nncs2)c1	FMDV antiviral 10µM, Marburg entry inh inconclusive, Lassa entry inh 10.3µM
CCC1(c2ccccc2)C(=O)N(C(=O)OC(C)(C)C)N1C(=O)OC(C)(C)C (centres undefined)	none (no result: Marburg entry inh, Lassa entry inh)
CCc1ccc(NC(=O)N(Cc2ccc(C)cc2)Cc2cccn2-c2nnc(N3CCCC3=O)s2)cc1	Marburg entry inh inconclusive (no result: Lassa entry inh)
CCCCCC(=O)NNC1CC(=O)N(c2cccc(OCC)c2)C1=O (centres undefined)	Sm TGR inh 31.6µM
c1cc2c(cc1NC1=NCCO1)CCCC2	VACV mCherry inh inconclusive, VACV Venus inh 3.98µM, Marburg entry inh inconclusive (no result: Sm TGR inh)
COc1ccc(/C=N\NC(=O)c2ccccc2F)cc1COc1ccc(F)cc1	Marburg entry inh inconclusive
CC(=C/c1ccco1)/C=N/NC(=O)Cc1cccn1C	Sm TGR inh 45µM
COc1ccc(OC)c(/C=C/C(=O)c2ccc(Cl)cc2)c1	FMDV antiviral 22µM (no result: VACV mCherry inh, VACV Venus inh)
CCOc1ccc(NC(=O)c2ccccn2)cc1	FMDV antiviral 3.2µM, Marburg entry inh 0.32µM, Lassa entry inh 0.28µM
CCN(CC)S(=O)(=O)c1ccc2nc(NC(=O)c3cncc(Br)c3)sc2c1	VACV Venus inh inconclusive (no result: Marburg entry inh)
COc1ccc(-n2nc3c(c2NC(=O)COc2cccc(OC)c2)CS(=O)(=O)C3)cc1	Sm TGR inh 32µM
O=C(CSC1=NS(=O)(=O)c2cc(F)ccc2N1)Nc1ccccc1	none
CC(=O)Nc1ccc(C(=O)Nc2nc(-c3ccccn3)cs2)cc1	Sm TGR inh inconclusive (no result: VACV mCherry inh, VACV Venus inh, Marburg entry inh, Lassa entry inh)
CN1CCN(C2=Cc3cc(Cl)ccc3Sc3cc(F)ccc32)CC1	VACV mCherry inh inconclusive, VACV Venus inh inconclusive, FMDV antiviral inconclusive, Marburg entry inh inconclusive, Lassa entry inh 10µM
Cc1cccc2nc(-c3ccccn3)c(Nc3ccc(F)cc3)n12	VACV mCherry inh 10µM, VACV Venus inh inconclusive, FMDV antiviral inconclusive, Marburg entry inh inconclusive, Lassa entry inh inconclusive
O=C(c1ccc2c(c1)OCCO2)N(Cc1cccnc1)c1nc2ccc(F)cc2s1	none (no result: Marburg entry inh)
Cc1cccc(N2CCN(C(=O)c3cccc(N4C(=O)C5C6C=CC(C6)C5C4=O)c3)CC2C)c1 (centres undefined)	Lassa entry inh inconclusive
CC(NC(=S)Nc1ccc([N+](=O)[O-])cc1)c1ccncc1 (centres undefined)	Sm TGR inh 45µM
CN(C)CCCOc1ccc(C(C)(C)c2ccccc2)cc1	Marburg entry inh 13µM, Lassa entry inh inconclusive (no result: VACV mCherry inh, VACV Venus inh)
CCOC(=O)C1CCCN(C(=O)Cn2nc(CC)n3c(cc4occc43)c2=O)C1 (centres undefined)	FMDV antiviral inconclusive
COc1ccc(/C=N/NC(=O)c2ccccc2OCc2ccccc2)c(OC)c1	Marburg entry inh inconclusive, Lassa entry inh inconclusive
CCCCCCSc1cccc(-c2nc3ccccn3c2NCc2ccccc2)c1	FMDV antiviral 25µM (no result: Sm TGR inh, Marburg entry inh, Lassa entry inh)
Cc1c(C(=O)NC2CC2)oc2ccccc12	none (no result: VACV mCherry inh, VACV Venus inh, Marburg entry inh, Lassa entry inh)
CCCCCCC(C)(C)c1ccc([C@@H]2C[C@H](O)CC[C@@H]2CCCO)c(O)c1	FMDV antiviral inconclusive, Marburg entry inh 13µM (no result: VACV mCherry inh, Sm TGR inh, VACV Venus inh, Lassa entry inh)
C=Cc1ccc(Cn2c(C(=O)O)c(CNCc3ccccc3)c3ccc(C)cc32)cc1	VACV mCherry inh inconclusive, VACV Venus inh 13µM, FMDV antiviral inconclusive, Lassa entry inh inconclusive (no result: Marburg entry inh)
O=C(NCC1(N2CCCCC2)CCCCC1)c1ccc(-n2cc(NC(=O)c3cccnc3)cn2)cc1	none (no result: Sm TGR inh, Marburg entry inh, Lassa entry inh)
COc1ccccc1N(C)S(=O)(=O)c1ccc(C(=O)Nc2ccc3nc(C)sc3c2)cc1	VACV mCherry inh inconclusive, VACV Venus inh inconclusive, FMDV antiviral 25µM, Marburg entry inh inconclusive, Lassa entry inh inconclusive
CC(C)c1ccc(NC2CCCN(C(=O)c3ccc(N4CCOCC4)cc3)C2)cc1 (centres undefined)	FMDV antiviral 28µM
Cc1nn(-c2ccccc2)c(C)c1C(=O)OCC(=O)NCc1ccco1	Sm TGR inh 18µM
C[C@H]1[C@@H]2O[C@H]2CCO[C@H]1c1cccc(Br)c1	none (no result: VACV mCherry inh, Sm TGR inh, VACV Venus inh, FMDV antiviral, Lassa entry inh)
CCOC(=O)C1CCCN(C(=O)c2ccc(CS(=O)(=O)c3ccc(C)cc3)o2)C1 (centres undefined)	Sm TGR inh 20µM (no result: Marburg entry inh, Lassa entry inh)
Cc1ccc(-c2nc(CS(=O)CC(=O)NC(C)CCc3ccccc3)c(C)o2)cc1 (centres undefined)	Sm TGR inh 8.9µM (no result: VACV mCherry inh, VACV Venus inh, Marburg entry inh, Lassa entry inh)
COC(=O)CN1[C@@]2(C#N)CCCC[C@@H]2C[C@H]2CCCC[C@]21C#N	none (no result: VACV mCherry inh, Sm TGR inh, VACV Venus inh, FMDV antiviral, Lassa entry inh)
Cc1ccc(C(=O)C[n+]2cccc3cc(C)ccc32)cc1	Marburg entry inh inconclusive
CC1(C)OC(=O)C2=C(C[C@@H](CCOCc3ccccc3)O[C@H]2c2ccc(F)cc2)O1	none (no result: Sm TGR inh, Marburg entry inh, Lassa entry inh)
COc1ccc(C)cc1N(C(=O)c1snc(C(N)=O)c1N)C(C(=O)NC1CCCCC1)c1ccc(C)o1 (centres undefined)	Marburg entry inh 11.2µM, Lassa entry inh inconclusive
COc1ccc2c(c1)NC(c1cccnc1)=NC(c1ccc(F)cc1)=N2	none
CC(=O)Nc1ccc(NC(=O)CC2Nc3cccc4cccc(c34)NC2=O)cc1 (centres undefined)	Sm TGR inh inconclusive
CSC[C@@H]1NC(=S)N(c2ccc(C)cc2)C1=O	FMDV antiviral 11µM (no result: VACV mCherry inh, VACV Venus inh)
CCN1CCN(C(=O)CCCCCn2c(=O)[nH]c3cc(C(=O)OC)ccc3c2=O)CC1	none (no result: VACV mCherry inh, VACV Venus inh)
